Test results published in the supplement of paper PMC8285479.
Structures can show the parent of a compound that is named as a salt. ± gives the standard deviation of the averaged measurements. Over roughly 1,900 compounds, “normalised cell viability (NPI; 0 = phenylarsine oxide control, 1 = DMSO control)” has its median near 1; the lowest 2% begin near 0.039. This is one part of a sample in which the lowest values are shown more often than they occur.

Tested on: NCI-H1944
Assay: normalised cell viability (NPI; 0 = phenylarsine oxide control, 1 = DMSO control) (fraction of DMSO control); NCI-H1944 is a non-small cell lung cancer line; higher = more viable cells (less compound toxicity)
Conditions: 6 days
[1] = glucocorticoid arm: hydrocortisone 2.75 uM co-treatment, compound 1 µM
[2] = glucocorticoid arm: hydrocortisone 2.75 uM co-treatment, compound 5 µM
[3] = glucocorticoid arm: hydrocortisone 2.75 uM pre-treated 2 days and continued, compound 1 µM
[4] = glucocorticoid arm: hydrocortisone 2.75 uM pre-treated 2 days and continued, compound 5 µM
[5] = glucocorticoid arm: vehicle, compound 1 µM
[6] = glucocorticoid arm: vehicle, compound 5 µM
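Further: CTB read-out in 384-well plates, triplicate wells, NPI normalised per plate against 1 µM phenylarsine oxide (0) and 0.1% DMSO (1) controls.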

SMILES	normalised cell viability [1]	normalised cell viability [2]	normalised cell viability [3]	normalised cell viability [4]	normalised cell viability [5]	normalised cell viability [6]
C=CCN(C1=NCCN1)c1c(Cl)cccc1Cl [Alinidine]	0.999 ± 0.012	0.992 ± 0.016	1.02 ± 0.049	1 ± 0.021	0.9973 ± 0.0031	0.9913 ± 0.0035
CCCN(CCC)C1CCc2cccc(O)c2C1 (racemic) [(±)-8-Hydroxy-DPAT hydrobromide]	1.02 ± 0.017	1.01 ± 0.01	1.01 ± 0.01	1.004 ± 0.0098	0.9967 ± 0.0058	0.9947 ± 0.0067
C1CN1c1nc(N2CC2)nc(N2CC2)n1 [Triethylenemelamine]	1.023 ± 0.0058	0.775 ± 0.022	1.017 ± 0.0058	0.989 ± 0.015	0.993 ± 0.0082	0.273 ± 0.028
OC[C@H]1O[C@@H](n2cnc3cc(Cl)c(Cl)cc32)[C@H](O)[C@@H]1O [5,6-Dichlorobenzimidazole riboside]	1.007 ± 0.0058	0.998 ± 0.013	1.007 ± 0.0058	1.03 ± 0.01	0.988 ± 0.008	0.991 ± 0.0053
CCn1cnc2c(Nc3cccc(Cl)c3)nc(N[C@@H]3CCCC[C@@H]3N)nc21	0.783 ± 0.025	0.0569 ± 0.018	1.01 ± 0.011	0.182 ± 0.0028	0.321 ± 0.043	0.0192 ± 0.0037
CCC1(c2ccc(N)cc2)CCC(=O)NC1=O (racemic) [(±)-p-Aminoglutethimide]	0.997 ± 0.0052	1.01	0.866 ± 0.23	1 ± 0.027	1.006 ± 0.0063	1
CCCN(CCC)[C@@H]1CCc2c(F)ccc(O)c2C1 [R(+)-UH-301 hydrochloride]	1.013 ± 0.0058	1.017 ± 0.0058	1.03 ± 0.021	1.017 ± 0.0058	1.02	1.017 ± 0.0058
CC[C@H]1CN2CCc3cc(OC)c(OC)cc3[C@@H]2C[C@@H]1C[C@H]1NCCc2cc(OC)c(OC)cc21 [Emetine dihydrochloride hydrate]	0.0625 ± 0.016	0.0175 ± 0.00036	0.342 ± 0.016	0.165 ± 0.0093	0.0125 ± 0.001	0.0108 ± 0.0029
C[C@H](N)CN1CCc2ccc(Br)cc21 [VER-3323 hemifumarate salt]	1.001 ± 0.0085	1.01 ± 0.024	1 ± 0.011	1.05 ± 0.021	0.9897 ± 0.0015	1 ± 0.015
C=C(C)[C@H]1Cc2c(ccc3c2O[C@@H]2COc4cc(OC)c(OC)cc4[C@@H]2C3=O)O1 [Rotenone]	0.627 ± 0.064	0.39 ± 0.013	0.969 ± 0.016	0.685 ± 0.094	0.22 ± 0.011	0.115 ± 0.019
C=CCc1ccccc1OCC(O)CNC1(C)CCC(C(C)(C)NC(=O)CBr)CC1 (centres undefined) [Bromoacetyl alprenolol menthane]	0.9893 ± 0.0093	-0.000605 ± 0.0006	0.994 ± 0.016	0.0027 ± 0.0058	0.978 ± 0.004	-0.000518 ± 0.00015
C[Se]C[C@H](N)C(=O)O [Se-(methyl)selenocysteine hydrochloride]	1.006 ± 0.0069	1.02 ± 0.015	1	0.859 ± 0.28	1.006 ± 0.0069	1.01 ± 0.016
CC12CCC3C(CCC4=C(O)C(=O)CCC43C)C1CCC2=O (centres undefined) [4-Androsten-4-ol-3,17-dione]	0.9977 ± 0.0021	0.9747 ± 0.0093	0.999 ± 0.001	1 ± 0.011	0.995 ± 0.015	1.003 ± 0.0061
Cc1nc(-c2ccc(-c3ccc(C(=O)N4CCc5cc6c(cc54)C4(CCN(C)CC4)CO6)cc3)c(C)c2)no1	0.994 ± 0.0066	0.356 ± 0.53	1.02 ± 0.02	1.1 ± 0.021	0.994 ± 0.014	0.00588 ± 0.0059
O=C1C=CC(=O)C=C1 [p-Benzoquinone]	1.007 ± 0.0058	1.01 ± 0.012	1.006 ± 0.0075	0.999 ± 0.03	1.01 ± 0.012	0.999 ± 0.011
CN[C@@H]1C[C@@H](c2ccc(Cl)c(Cl)c2)c2ccccc21 [Indatraline hydrochloride]	1 ± 0.0095	0.931 ± 0.02	1.02 ± 0.021	1.04 ± 0.084	1.01	1.03 ± 0.05
C[C@H]1O[C@@H](C[N+](C)(C)C)CS1	1.013 ± 0.0058	1.007 ± 0.0058	1	1 ± 0.024	0.9857 ± 0.0046	0.9857 ± 0.0038
CCS(=O)(=O)Nc1cccc(C(=C2CCCCC2)c2cnc[nH]2)c1	1.006 ± 0.0063	1.04 ± 0.015	1.01 ± 0.011	1.04 ± 0.028	0.985 ± 0.013	0.9933 ± 0.0061
CN1CC[C@@]2(C)c3cc(O)ccc3N(C)C12 (single isomer, unassigned; (-)) [(-)-Eseroline fumarate]	0.9967 ± 0.0058	0.972 ± 0.013	1.03 ± 0.045	0.971 ± 0.011	0.9967 ± 0.0042	0.996 ± 0.012
NC1CCc2cc(O)c(O)cc2C1 (centres undefined) [6,7-ADTN hydrobromide]	1.001 ± 0.009	1.01 ± 0.011	0.992 ± 0.022	1.002 ± 0.0068	0.98433 ± 0.00058	0.9887 ± 0.0059
CC1C2Cc3ccc(O)cc3C1(C)CCN2CC1CC1 (single isomer, unassigned; (+)) [(+)-Cyclazocine]	1.001 ± 0.0085	1.003 ± 0.0058	1 ± 0.01	0.978 ± 0.013	1.01	0.9993 ± 0.0095
C=CCN1CC[C@]23c4c5ccc(O)c4O[C@H]2/C(=N/N=C2\CC[C@@]4(O)[C@H]6Cc7ccc(O)c8c7[C@@]4(CCN6CC=C)[C@H]2O8)CC[C@@]3(O)[C@H]1C5 [Naloxonazine dihydrochloride]	0.9893 ± 0.008	1.03 ± 0.02	1 ± 0.01	1.03 ± 0.064	0.9877 ± 0.0015	1.01 ± 0.01
Cc1c(N)nc([C@H](CC(N)=O)NC[C@H](N)C(N)=O)nc1C(=O)N[C@H](C(=O)N[C@H](C)[C@@H](O)[C@H](C)C(=O)N[C@H](C(=O)NCCc1nc(-c2nc(C(=O)NCCC[S+](C)C)cs2)cs1)[C@@H](C)O)[C@@H](OC1OC(CO)C(O)C(O)C1OC1OC(CO)C(O)C(OC(N)=O)C1O)c1cnc[nH]1 (some centres undefined) [Bleomycin sulfate]	0.669 ± 0.048	0.196 ± 0.017	0.9903 ± 0.0051	0.637 ± 0.034	0.142 ± 0.024	0.0339 ± 0.0093
O=C[C@H](Cl)[C@@H](O)[C@H](O)[C@H](O)CO [2-Chloro-2-deoxy-D-glucose]	1 ± 0.013	0.9953 ± 0.0015	1.01 ± 0.012	0.994 ± 0.01	0.9807 ± 0.0011	0.9817 ± 0.0067
